Only some compounds are listed: those with a hit (about 3.8% of all), similar ones and a draw of the others.
ATXN2 expr inh = Primary qHTS for Inhibitors of ATXN expression; HEK-293 ATXN2-luciferase reporter, luminescence, 24 h; Potency, µM (series often up to 57 µM), for the others: at the top dose activity change, negative = inhibition, actives largely listed as inhibitors; 360,000 tested, 0.72% active; AID 1745845, 2022; note: % is set by controls: 0 for no effect and ±100 for the full control effect; nearly all actives have a fitted effect of over 55% in size
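qHTS (up to 57 uM final) was run with 24 h compound exposure of reporter cells at 37 °C. Each well was multiplexed: SteadyGlo luminescence measured ATXN2-luciferase expression after a fluorogenic Gly-Phe-AFC viability readout (25 uM final).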
HepG2 tox = qHTS for Inhibitors of TGF-b: Cytotox Counterscreen; HepG2 CAGA-GFP viability, ATP luminescence, 18 h; Potency, µM (series often up to 46.1 µM), without a hit: top-dose activity change, negative = cytotoxicity, actives largely listed as cytotoxic; 410,000 tested, 0.76% active; AID 588856, 2011
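CellTiter-Glo luminescence gave cytotoxicity after 18 hours at 37 degrees C. The cells were HepG2 CAGA-GFP in 1% FBS DMEM, stimulated with 500 pg/mL TGF-beta after compound addition. %Activity was normalised to no-cell wells (complete cell-killing) and DMSO (no toxicity), and curves were fitted and classified.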
ATXN viability = Viability Counterscreen for Primary qHTS for Inhibitors of ATXN expression. S2 cells (HEK-293 line with an ATXN2-luciferase reporter) viability, CellTiter-Fluor protease fluorescence, 24 h. Potency, µM (highest dose often 56.7 µM), actives largely listed as cytotoxic. 400,000 tested, 0.49% active; note: nearly all actives have a fitted effect of over 40% in size
HT1080-NT tox = qHTS for induction of synthetic lethality in tumor cells producing 2HG: qHTS for the HT-1080-NT fibrosarcoma cell line; HT-1080-NT fibrosarcoma viability, CellTiter-Glo ATP luminescence, 48 h; Potency, µM (doses to about 46.1 µM), without a hit: at the top dose activity, negative = less viability, usual class: cytotoxic; 360,000 tested, 1.6% active;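 note: NT is the 2HG producing partner of a matched IDH1 knockdown line; 0% = DMSO-treated cells and -100% = media-only wells without cells; nearly all actives have a fitted effect of over 55% in size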
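HT-1080-NT; 750 cells/well; 5% FBS RPMI; 48 h compound, 37 degrees C; CellTiter-Glo luminescence; curve fitting and curve-class assignment.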
HT1080 IDH1KD tx = qHTS for induction of synthetic lethality in tumor cells producing 2HG: qHTS for the HT-1080-IDH1KD cell line; HT-1080 IDH1 knockdown viability, ATP luminescence, 48 h; Potency, µM (top dose mostly 46.1 µM), without a hit: at the top dose activity, negative = toxicity, usual class: cytotoxic; 360,000 tested, 2% active; AID 686971, 2013;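 note: 0% = DMSO wells and -100% = cell-free medium wells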
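In this qHTS, HT-1080 cells depleted of IDH1 are exposed for 48 h at 37 °C to compound titrations. Toxicity is scored from CellTiter-Glo luminescence, with DMSO as full viability and medium alone as none.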
TGFb SMAD3 inh = qHTS for Inhibitors of TGF-b; HepG2 CAGA-GFP TGF-b/SMAD3 reporter, GFP fluorescence, 18 h; TGF-beta stimulated, 500 pg/mL final; Potency, µM (doses to about 46.1 µM), for inactives: at the highest dose activity, negative = inhibition, hits mostly inhibitors; 410,000 tested, 1.2% active; note: % is set by controls: 0 for no effect and ±100 for the full control effect; nearly all actives have a fitted effect of over 65% in size
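GFP signal (ex488/em500-530) from TGF-beta-stimulated HEPG2 CAGA-GFP cells, 500 pg/mL final, 18 h at 37 degrees C in DMEM plus 1% FBS, normalized to unstimulated and DMSO-stimulated controls.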
Numbers without * were called inactive; i = inactive; ? = inconclusive; · = no result given; ! = a repeat was not active; [ ] = another dose, or the depositor's remark. Calls come from the whole dose curve; as a rule, active = well fitted curve in the direction sought with a large enough effect; inconclusive = small, poorly fitted or top-dose-only effect, or another doubt; inactive = no such curve, though single readings can be large; an effect the other way counts as inactive or inconclusive. Potency is the fitted concentration of half-maximal effect.

SMILES	ATXN2 expr inh	HepG2 tox	ATXN viability	HT1080-NT tox	HT1080 IDH1KD tx	TGFb SMAD3 inh
O=C(C[C@H]1C[C@H](C(=O)N2CCOCC2)[C@@]2(CCC3CCCC3)c3[nH]c4cc(-c5ccco5)ccc4c3CCN2C1=O)NCCCn1ccnc1	?	-84.7%	?	?	16.4µM*	?
C=CCS(=O)(=O)c1nc2ccccc2s1	?	10µM*	·	-8.8%	-4.9%	17.8µM*
Cc1ccc(NC(=O)Cn2nnc(-c3ccccc3NC(=O)c3cccs3)n2)cc1	-29.7%	-5.4%	?	1.16µM*	1.16µM*	-6.1%
O=S(=O)(NCc1ccccc1)c1cccc2nonc12	0.5%	-3.0%	i	5.5%	-11.0%	24.4%
COc1ccc(C(=O)Oc2c(Sc3ccc(Cl)cc3)c(C)nn2C(C)(C)C)cc1OC	-5.4%	-15.0%	i	·	·	-28.1%
COc1ccc(/C=N/NC(=O)c2[nH]c3ccc(Br)cc3c2-c2ccccc2)c(C(=O)O)c1OC	-16.4%	-9.0%	i	23.1µM*	23.1µM*	-28.0%
COc1ccc(C(=O)COC(=O)c2ccc(OC)c(OC)c2)cc1OC	-5.6%	-14.7%	i	14.3%	1.6%	-28.1%
CCN(CC)CCNCC(O)(c1ccc(Cl)cc1)c1ccc(Cl)cc1	0.6%	-51.5%	i	20.6µM*	20.6µM*	?
FC(F)(F)c1cccc(NC(=S)NCc2ccc(Cl)cc2)c1	?	15.8µM*	·	?	?	10µM*
CC(C)NC(=O)CC(c1ccccc1)c1cc(Br)ccc1O (stereo unspecified)	-8.2%	-22.7%	i	0.2%[9.24 µM]	?	-7.2%
Cc1cccc(OCC(=O)Nc2cc(-c3nc4cc(Cl)ccc4o3)ccc2C)c1	·	-9.8%	·	·	·	?
CC(=O)c1ccc(NC(=O)CSc2nc3c(=O)n(C)c(=O)n(C)c3n2C)cc1	·	5.6%	·	·	·	-1.3%
CCN1CCN(c2c(/C=C3\SC(=S)N(Cc4ccco4)C3=O)c(C)c(C#N)c(=O)n2C)CC1	-11.2%	-3.8%	i	16.4µM*	?	121.6%
COC(=O)CSC1=C(C#N)C(c2ccc(F)cc2)CC(=O)N1 (stereo unspecified)	-5.9%	-13.3%	i	-4.1%	-4.7%	-6.2%
CN(C)c1ccc(/C=C(\C#N)c2ccccc2)cc1	·	-7.7%	i	11.6µM*	10.3µM*	-22.5%
COCC(=O)OC1CCn2c1nc1c2C(=O)C(C)=C(NC(C)=O)C1=O (stereo unspecified)	10µM*	-87.4%	·	7.31µM*	4.61µM*	?
COc1c(Cl)cc(Cl)cc1/C=N/NC(=O)c1nnn(-c2nonc2N)c1CN1CCC(C)CC1	-7.6%	-8.1%	i	10.4%	-1.0%	-5.3%
CC(=O)Nc1ccccc1-c1nc(CNC(=O)c2ccc(F)c(F)c2)c(C)o1	·	·	i	·	·	·
CCOC(=O)c1nc(Nc2ccc(C(=O)OCC(C)C)cc2)c2ccccc2n1	-11.1%	-10.8%	i	·	·	-26.3%
COc1ccc(CN2CCN(Cc3c[nH]c4ccccc34)CC2)cc1OC	·	-38.5%	i	-0.2%	-13.8%	-13.3%
COc1ccccc1C(=O)Nc1nc2ccccc2s1	?	11.2µM*	i	25.9µM*	20.6µM*	-21.4%
COc1ccccc1Cn1c(=S)[nH]c2cc(C(=O)NCCCN3CCOCC3)ccc2c1=O	-13.7%	-21.4%	i	16.4µM*	?	-1.3%
COCCc1ncc(CN2CCCC(C(=O)Nc3cccc(-c4cccc(C)c4)c3)C2)cn1 (stereo unspecified)	-27.6%	-28.9%	i	?	?	-14.6%
CN(C)CCN(C(=O)c1ccco1)c1nc2cc3c(cc2s1)OCCO3	-16.2%	0.3%	i	-22.0%	-12.5%	-10.0%
COc1ccccc1CNc1nc(NC(C)C)nc2ccsc12	0.0%	-11.4%	i	?	?	?
SMILES	ATXN2 expr inh	HepG2 tox	ATXN viability	HT1080-NT tox	HT1080 IDH1KD tx	TGFb SMAD3 inh
COC1=CC(=O)C(OC)=C(OC)C1=O	?	-111.9%	25.1µM*	-8.1%	?	?
Cc1cc(Cl)c(OCCCNC2CCCC2)c(Br)c1	-27.9%	-52.1%	i	?	20.6µM*	?
CCCCN(CC)CCNC(=O)c1cc2c(=O)n(CC)c3ccccc3c2s1	-13.5%	12.6µM*!	i	-8.0%	3.5%	10.4%
Cn1ccc2c(OCC(=O)NCc3ccccc3Cl)cccc2c1=O	8.0%	-16.5%	?	·	·	13.3%
CCn1nc(-c2ccc(C)cc2)nc2c(=O)n(C)c(=O)nc1-2	·	0.708µM*	·	·	·	0.501µM*
COCc1nc2ccccc2n1Cc1ccc(C(C)(C)C)cc1	2.0%	-58.9%	?	·	·	10µM*
C[C@@H]1CN([C@@H](C)CO)C(=O)Cc2cc(NC(=O)Nc3ccc(C(F)(F)F)cc3)ccc2O[C@@H]1CN(C)S(=O)(=O)c1ccc(Cl)cc1	?	-43.5%	?	?	23.1µM*	?
C=CCn1cc(/C=N/Nc2nc3ccccc3[nH]2)c2ccccc21	-3.5%	0.5%	?	20.6µM*	16.4µM*	?
CN(C)c1cc[n+](CC(=O)Nc2ccc(Cl)cc2)cc1	?	-26.3%	i	6.51µM*	?	-23.7%
O=C(c1oc2ccccc2c1CSCc1ccccc1)N1CCN(c2ncccn2)CC1	?	-42.0%	i	10.0%	-7.5%	15.8µM*
CC1=CC(=O)C(Sc2ccc(C)cc2)=CC1=O	·	-93.9%	·	20.6µM*	?	?
Cc1cccc(-c2noc(CNC(=O)c3ccccc3Br)n2)c1	·	-14.4%	·	·	·	-0.5%
O=C(CSc1ncnc2c1oc1ccccc12)Nc1nc2ccccc2s1	?	12.6µM*	?	?	?	?
Nc1nnc(N)c2ccccc12	27.7%	6.0%	i	-14.3%	-0.5%	8.5%
CC(C)(C)c1ccc2c(c1)OC(C(=O)N/N=C\c1ccc[nH]1)CO2 (stereo unspecified)	?	-28.8%	i	?	3.66µM*	-6.9%
CCN(CC)c1ccc(/C=C2\C=Cc3ccccc32)cc1	·	-6.0%	·	·	·	8.8%
CCNC(=O)C(=O)c1c(-c2ccccc2)[nH]c2ccccc12	-2.4%	2.9%	i	1.9%	11.0%	4.2%
COC(=O)[C@@H]1CCCN1C(=O)c1c(OC)cc(=O)n2c1CCN(Cc1ccc3nsnc3c1)CC2	·	·	i	·	·	·
O=C(NC1CCCCC1)C(CCc1ccccc1)N1CCc2ccccc2C1 (stereo unspecified)	12.8%	-12.4%	i	?	?	10µM*
